Potency and affinity values are given separately. Calls of active or inactive are those of the source.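 How the source made its calls: active means every repeat run showing a signal drop whose fitted half-maximal concentration is at most twice the top tested concentration; inconclusive means repeat runs disagree, or flat partial drop, or poor fit; inactive means the rest.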
Experiment: general mammalian cell viability loss – activator set, cherry-pick, cytotoxicity control for miR-122 modulator project, dose response (AID 720690)
Conditions: HEK293T viability, CellTiter-Glo luminescence, 48 h; series mostly up to 26 µM

Row | Structure (SMILES) | outcome
1 | CC(=O)Nc1ccc2c(c1)C(=O)N(C)[C@H]1CC[C@H](CC(=O)Nc3ccccc3Cl)O[C@@H]1CO2 | inactive
2 | COc1ccc(C#Cc2ccc3c(c2)O[C@H](CN(C)C(=O)CN2CCOCC2)[C@H](C)CN([C@H](C)CO)S3(=O)=O)cc1 | inactive
3 | COc1ccc(C(O)(CC(C)C)C(CN2CCOCC2)c2ccccc2)cc1 (centres undefined) | inactive
4 | COC(=O)C[C@@H]1CC[C@H]2[C@@H](COc3ccc(NC(=O)Nc4ccccc4C)cc3C(=O)N2C)O1 | inactive
